Test [1] can be described thus: qHTS RealTime-Glo MT Cell Viability Assay in HEK293 cells - 0 hour (AID 1224880). Also: top concentration of the series differs between compounds; nearly all actives have a fitted effect of over 45% in size. The method, boiled down: (§1)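 Tox21 screen in HEK293 using RealTime-Glo MT chemistry, with cells and reagent co-dispensed. Luminescence proportional to viable cell number was captured at intervals during 40 h compound exposure at 37 C.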
A general note: Quantitative high-throughput screening tests each substance at several concentrations.

Test [2] is described as follows: A CellTox Green Cytotoxicity Assay to monitor cytotoxicity in HEK293 cells - 32 hour (AID 1224881). Also: nearly all actives have a fitted effect of over 40% in size. The method, boiled down:
(§2)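 Seeding of HEK293 cells together with cytotoxicity dye preceded a 5 h incubation at 37 C/5% CO2. Test compounds in DMSO were then added and fluorescence monitored across 40 h.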

The nature of test [3]: A CellTox Green Cytotoxicity Assay to monitor cytotoxicity in HepG2 cells - 0 hour (AID 1224882). Also: nearly all actives have a fitted effect of over 35% in size. Put shortly:
(§3)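 Nonlytic assay: viable cells exclude the dye, so fluorescence scales with cell death. HepG2 at 600 cells/well, compounds added after 5 h, signal read across 40 h.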

Test [4] can be described thus: A CellTox Green Cytotoxicity Assay to monitor cytotoxicity in HepG2 cells - 32 hour (AID 1224883). Also: nearly all actives have a fitted effect of over 50% in size. Also: potency is read from the fitted curve at half-maximal effect. Put shortly: as §3
Test [5] can be described thus: A CellTox Green Cytotoxicity Assay to monitor cytotoxicity in HEK293 cells - 8 hour (AID 1224884). Also: nearly all actives have a fitted effect of over 35% in size. Put shortly: as §2
Test [6] is described as follows: qHTS RealTime-Glo MT Cell Viability Assay in HepG2 cells - 16 hour (AID 1224885). Also: nearly all actives have a fitted effect of over 50% in size. The method, boiled down: (§4)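 Compound treatment began 5 h after plating HepG2 cells (600/well) with NanoLuc luciferase and prosubstrate. Plates stayed at 37 C for 40 h; luminescence was captured at six time points, 0 h through 40 h.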
Test [7] can be described thus: qHTS RealTime-Glo MT Cell Viability Assay in HEK293 cells - 24 hour (AID 1224886). Also: top concentration of the series differs between compounds; nearly all actives have a fitted effect of over 50% in size. The method, boiled down: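 Quantitative high-throughput screen of the Tox21 10K library in HEK293: cells and RealTime-Glo reagents plated together, compound added at 5 h, luminescence monitored through 40 h at 37 C.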
A short description of test [8]: qHTS RealTime-Glo MT Cell Viability Assay in HEK293 cells - 8 hour (AID 1224887). Also: top concentration of the series differs between compounds; nearly all actives have a fitted effect of over 50% in size. The method, boiled down:
as §1

Test [9] is described as follows: qHTS RealTime-Glo MT Cell Viability Assay in HepG2 cells - 0 hour (AID 1224889). Also: nearly all actives have a fitted effect of over 50% in size. The method, boiled down:
as §4

Test [10] in a line: A CellTox Green Cytotoxicity Assay to monitor cytotoxicity in HepG2 cells - 8 hour (AID 1224890). Also: nearly all actives have a fitted effect of over 45% in size. Put shortly:
as §3

The nature of test [11]: qHTS assay to identify small molecule antagonists of the estrogen receptor alpha (ER-alpha) signaling pathway using the BG1 cell line in the presence of 0.1 nM 17-beta-estradiol - cell viability counter screen (AID 1259241). Also: nearly all actives have a fitted effect of over 40% in size. The method, boiled down: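 CellTiter-Fluor read (30 min, 37C) on ER-alpha/ERE-luc VM7Luc4E2 cells; 22 hr compound treatment; agonist 0.1 nM E2 final; same-well multiplex.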

Test [12] is described as follows: qHTS assay to identify small molecule antagonists of the androgen receptor (AR) signaling pathway using the MDA cell line in the presence of 0.5 nM R1881 - cell viability counter screen (AID 1259242). Also: nearly all actives have a fitted effect of over 45% in size. Put shortly: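 R1881 at 0.5 nM final stimulated MDA-kb2 cells during 16 hr compound treatment at 37C. Cytotoxicity read: CellTiter-Fluor fluorescence after 30 min.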

Test [13] addresses Estrogen receptor (Homo sapiens) (UniProt P03372). Kind of test: qHTS assay to identify small molecule antagonists of the estrogen receptor alpha (ER-alpha) signaling pathway using the BG1 cell line in the presence of 0.1 nM 17-beta-estradiol (AID 1259244). Also: nearly all actives have a fitted effect of over 50% in size. Put shortly:
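VM7Luc4E2; 4xERE-luciferase; 0.1 nM E2 final; 22 h co-incubation, 37C; ONE-Glo luminescence after 30 min at room temperature.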

Test [14] in a line: qHTS assay to identify small molecule phospholipidosis (PLD) inducers (AID 1259344; active = well fitted curve in the direction sought with a large enough effect; an effect the other way counts as inactive or inconclusive). The method, boiled down:
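Quantitative HTS in HepG2: compound plus LipidTOX Red dye for 24 h, paraformaldehyde fixation with Hoechst 33342, widefield high-content imaging; amiodarone as positive and DMSO as negative control.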

Test [15] in a line: qHTS assay to identify small molecule HDAC inhibitors (AID 1259364).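 Also: wild-type HCT-116 cells with endogenous class I/II HDAC activity; top concentration of the series differs between compounds; nearly all actives have a fitted effect of over 45% in size.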 Put shortly: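 Relative class I and II HDAC activity is taken from the luminogenic signal in HCT-116 cells, with compound exposure 2 hr and reagent development 30 min at room temperature.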
Test [16] in a line: qHTS assay to identify small molecule agonists of the sonic hedgehog signaling (Shh) pathway - cell viability counter screen (AID 1259366). Also: nearly all actives have a fitted effect of over 50% in size. The method, boiled down:
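Fluorescence from CellTiter-Fluor reports live cells in this counter screen. NIH/3T3-derived Gli1-Luc reporter cells receive test compounds for 24hr at 37C; reagent goes in at 23hr.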

Test [17] in a line: qHTS assay to identify small molecule antagonists of the sonic hedgehog signaling (Shh) pathway - cell viability counter screen (AID 1259367). Also: nearly all actives have a fitted effect of over 55% in size. Put shortly: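 Seed 3T3 Gli1-Luc cells at 2,000 per well; incubate 4 hr; add compound in DMSO, then conditioned medium; incubate at 37C with 5% CO2; add CellTiter-Fluor after 23 hr; read fluorescence 1 hr later.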
A short description of test [18]: qHTS assay to identify small molecule HDAC inhibitors - cell viability counter screen (AID 1259365). The method, boiled down: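 To flag cytotoxic hits, 1,500 wild-type HCT-116 cells per well, plated the day before, receive test compounds for 2hr at 37 C before CellTiter-Glo reagent and a luminescence read.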
Test [19] is described as follows: A CellTox Green Cytotoxicity Assay to monitor cytotoxicity in HEK293 cells - 16 hour (AID 1224888). Also: nearly all actives have a fitted effect of over 35% in size. Put shortly: as §2

The structures appear in SMILES notation. Values joined by “and” are separate entries in the source; they are usually repeats but may differ in a detail not shown here. Equal entries are not always repeated. Results filed as inconclusive are left out. Some compounds were tested as several samples or in several runs, with calls that do not always agree. Active and inactive are the calls of the source. Unless noted, calls follow the shape of the dose curve; as a rule, active = well fitted curve in the direction sought with a large enough effect in the repeat runs; inconclusive = weak or mixed curves; inactive = no such curve, though single readings can be large; an effect the other way counts as inactive or inconclusive.

Chain of Estrogen receptor (Homo sapiens) (P03372 whole entry, looked up): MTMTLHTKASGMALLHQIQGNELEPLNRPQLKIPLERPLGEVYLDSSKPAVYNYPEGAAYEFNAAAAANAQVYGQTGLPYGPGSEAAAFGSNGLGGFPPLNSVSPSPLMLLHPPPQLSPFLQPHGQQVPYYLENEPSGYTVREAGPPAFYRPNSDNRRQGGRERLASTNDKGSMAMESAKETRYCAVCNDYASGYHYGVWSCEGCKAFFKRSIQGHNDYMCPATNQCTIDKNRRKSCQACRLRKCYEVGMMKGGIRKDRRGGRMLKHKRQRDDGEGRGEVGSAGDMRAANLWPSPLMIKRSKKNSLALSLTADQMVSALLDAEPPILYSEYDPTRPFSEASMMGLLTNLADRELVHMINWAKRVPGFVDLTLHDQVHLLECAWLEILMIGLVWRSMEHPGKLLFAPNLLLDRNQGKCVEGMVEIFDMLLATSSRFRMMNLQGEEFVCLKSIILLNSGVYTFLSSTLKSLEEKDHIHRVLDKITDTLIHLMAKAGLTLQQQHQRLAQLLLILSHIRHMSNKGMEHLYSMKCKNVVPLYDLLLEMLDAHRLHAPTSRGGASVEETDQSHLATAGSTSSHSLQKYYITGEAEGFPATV

`O=C/C=C/c1ccccc1`: the call in test [1], in test [6], in test [7], in [8], in [9] and in test [11] was inactive. For the same compound, the result in test [12] was inactive. Besides, the Potency entry in [2], in test [3], in test [4], in test [5], in test [10] and in test [13] was “inactive” in each case. For the same compound, the Potency entry in test [14], in [15], in [16] and in [17] was “inactive” each time.
For the compound `O=C(O)C1C(C(=O)O)C2(Cl)C(Cl)=C(Cl)C1(Cl)C2(Cl)Cl` (configuration not stated), the result in test [1], in [6], in [7], in test [8], in [9] and in [11] was inactive. Further, the result in test [12] was inactive. Also, the Potency entry in [2], in test [3], in [4], in test [5], in [10] and in test [13] was “inactive” in each case. Also, the Potency result in [15], in test [16] and in test [17] was “inactive” each time.
With `CCOC(=O)CC(SP(=O)(OC)OC)C(=O)OCC` (configuration not stated), the compound was called inactive in test [1], in test [6], in [7], in [8], in test [9] and in test [11]. The result in test [12] and in [18] was inactive. The Potency result in test [3], in [4], in test [5], in [10], in test [15] and in test [16] was “inactive” throughout. In test [17], the Potency result is “inactive”.
On to `CN(C)C(=O)C(c1ccccc1)c1ccccc1`, for which the compound was classed as inactive in [1], in test [6], in [7], in [8], in test [9] and in [11]. Further, the result in [12] was inactive. In addition, the Potency entry in [3], in [4], in test [5], in [19], in [10] and in test [15] was “inactive” each time. Also, the Potency result in test [16] and in [17] was “inactive” throughout.
`Cc1ccc(O)c(C)c1`: the call in test [1], in [6], in test [7], in test [8], in test [9] and in test [11] was inactive. For the same compound, in test [12], the outcome was inactive. The Potency result in test [3], in [4], in [5], in test [10], in [13] and in [15] was “inactive” throughout. Besides, the Potency result in [16] and in test [17] was “inactive” each time.
Consider `CC(=O)C1CCOC1=O` (configuration not stated), for which the outcome in test [1], in [6], in test [7], in test [8], in test [9] and in test [11] was inactive. Moreover, the outcome in [12] and in test [18] was inactive. Moreover, the Potency entry in test [3], in test [4], in [5], in [19], in test [10] and in test [15] was “inactive” throughout. Also, the Potency result in test [16] and in test [17] was “inactive” throughout.
In the case of `CC[N+](=O)[O-]`, the compound was called inactive in [1], in test [6], in test [7], in [8], in [9] and in test [11]. Besides, the result in [12] and in [18] was inactive. The Potency result in [3], in test [4], in test [5], in test [10], in [15] and in [16] was “inactive” throughout. Further, in test [17], the Potency entry was “inactive”.
For `OC[C@@H](O)[C@H]1O[C@@H]2O[C@H](C(Cl)(Cl)Cl)O[C@@H]2[C@H]1O`, the compound was called inactive in [1], in test [6], in test [7], in test [8], in [9] and in test [11]. Besides, the result in test [12] and in [18] was inactive. Further, the Potency entry in test [3], in [4], in test [5], in test [10], in test [13] and in test [14] was “inactive” throughout. The Potency result in test [15], in test [16] and in test [17] was “inactive” in each case.
`Sc1ccccc1`: the compound was classed as inactive in [1], in test [6], in test [7], in test [8], in [9] and in test [11]. Moreover, the result in test [12] and in [18] was inactive. Moreover, the Potency result in test [3], in [5], in test [10], in [13], in test [15] and in test [16] was “inactive” throughout. The Potency result in [17] is “inactive”. Besides, the Potency result in test [4] was “inactive and 43.6 µM (active)”.

These data come from PubChem BioAssay (Tox21).
